# Laboratory results as given in paper PMC11062922 (Nature Chemical Biology, 2023).
# Like-named read-outs stand apart in the source and are kept apart here.
# Key:
# Design in all cases: species or system human, MV4-11 + K-562 + COLO205 + SK-N-BE2 + OVCAR-8
# [1] = system: ERN1; conditions: read-out: apparent Kd, compound concentrations: 100 nM and 1000 nM (sheet 'Samples'), n = 1
# [2] = system: FGFR1; conditions: read-out: apparent Kd, compound concentrations: 100 nM and 1000 nM (sheet 'Samples'), n = 1
# [3] = system: FYN; conditions: read-out: apparent Kd, compound concentrations: 100 nM and 1000 nM (sheet 'Samples'), n = 1
# [4] = system: IRAK1; conditions: read-out: apparent Kd, n = 1
# [5] = system: EPHB6; conditions: read-out: apparent Kd, n = 1
# [6] = system: CAMK4; conditions: read-out: apparent Kd; compound concentrations: 100 nM and 1000 nM (sheet 'Samples'), CATDS: 7.8205742217562803E-3; n = 1
# [7] = system: MERTK; conditions: read-out: apparent Kd, n = 1
# [8] = system: EGFR; conditions: read-out: apparent Kd, n = 1
# [9] = system: PIM1; conditions: read-out: apparent Kd, n = 1
# [10] = system: CAMK2D; conditions: read-out: apparent Kd, compound concentrations: 100 nM and 1000 nM (sheet 'Samples'), n = 1
# [11] = system: MAPK1; conditions: read-out: apparent Kd, compound concentrations: 100 nM and 1000 nM (sheet 'Samples'), n = 1
# [12] = system: ACAD8; conditions: read-out: apparent Kd; compound concentrations: 100 nM and 1000 nM (sheet 'Samples'), CATDS: 3.4609202589527301E-3; n = 1
# [13] = system: CSNK1G3; conditions: read-out: apparent Kd; compound concentrations: 100 nM and 1000 nM (sheet 'Samples'), CATDS: 4.4654853896455996E-3; n = 1
# [14] = system: MAPK11; conditions: read-out: apparent Kd, compound concentrations: 100 nM and 1000 nM (sheet 'Samples'), n = 1
# [15] = system: NQO1; conditions: read-out: apparent Kd; compound concentrations: 100 nM and 1000 nM (sheet 'Samples'), CATDS: 3.59016343581718E-3; n = 1
# [16] = system: PRKCI; conditions: read-out: apparent Kd; compound concentrations: 100 nM and 1000 nM (sheet 'Samples'), CATDS: 3.8239218597995801E-3; n = 1
# [17] = system: TAOK1; conditions: read-out: apparent Kd, n = 1
# [18] = system: PAK4; conditions: compound concentrations:0.3nM, 1nM, 3nM, 10nM, 30nM, 100nM, 300nM, by the legend:Standard error of the EC50 estimation as provided by the drc package.; for Kd: read-out: apparent Kd
# [19] = system: PKN3; conditions: compound concentrations:0.3nM, 1nM, 3nM, 10nM, 30nM, 100nM, 300nM, by the legend:Standard error of the EC50 estimation as provided by the drc package.; for Kd: read-out: apparent Kd
# [20] = 1000nM,R2:0.98802455290270397,slope:1.1906156337481999,EC50 Standard Error
# [21] = compound concentrations:100 nM and 1000 nM (sheet 'Samples')
# [22] = 1000nM,R2:0.96781137417830099,slope:0.58987671625518001,EC50 Standard Error
# [23] = 1000nM,R2:0.99888452271644701,slope:1.2700915856501001,EC50 Standard Error
# [24] = 1000nM,R2:0.95736535454590599,slope:1.35169947345033,EC50 Standard Error
# 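Throughout, for EC50: competition pulldown with Kinobeads ε in cell lysates, inhibitor preincubated 45 min at 4 °C, bound kinases quantified by LC–MS/MS against DMSO control.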
# 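Throughout, for Kd: competition pulldown with Kinobeads ε in cell lysates, inhibitor preincubated 45 min at 4 °C, bound kinases quantified by LC–MS/MS against DMSO control.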
smiles,measurement,setting,value
COc1ccc(Nc2ncc(C#N)c(Nc3ccccc3C(N)=O)n2)cc1N1CCN(C)CC1.Cl [GSK1558669A],potency estimated from few doses,[1]; CATDS: 5.84806980625629E-3,2140 nM
same,potency estimated from few doses,[2]; CATDS: 1.43157906499466E-2,74.1 nM
same,potency estimated from few doses,[3]; CATDS: 8.8706126087949692E-3,276 nM
same,potency estimated from few doses,"[4]; compound concentrations: 100 nM and 1000 nM (sheet 'Samples'), CATDS: 7.7027436488320998E-3",467 nM
Clc1cc(Cl)cc(Nc2ccnc(Nc3cc(Cl)cc(Cl)c3)n2)c1 [GSK175726A],potency estimated from few doses,"[5]; compound concentrations: 100 nM and 1000 nM (sheet 'Samples'), CATDS: 8.5475708332426303E-3",1630 nM
same,potency estimated from few doses,[3]; CATDS: 1.87889991520305E-2,150 nM
CCOC(=O)N1CCC(n2cnc(-c3ccc(F)cc3)c2-c2ccnc(N)n2)CC1 [SB-219952],potency estimated from few doses,[6],1850 nM
same,potency estimated from few doses,[1]; CATDS: 7.4915709296516997E-3,2200 nM
same,potency estimated from few doses,[2]; CATDS: 8.7030488552416706E-3,1280 nM
same,potency estimated from few doses,"[7]; compound concentrations: 100 nM and 1000 nM (sheet 'Samples'), CATDS: 8.4469178777721397E-3",1410 nM
Cl.Nc1c(C(=O)c2cccc(C#CCN3CCCCC3)c2)cnn1-c1ccc(F)cc1 [RO1154461-001],potency estimated from few doses,[2]; CATDS: 1.0359283946495801E-2,1680 nM
O=C1N=C(NCCc2ccc(Cl)cc2)S/C1=C\c1ccc2ncccc2c1 [RO4498479-000],potency estimated from few doses,"[8]; compound concentrations: 100 nM and 1000 nM (sheet 'Samples'), CATDS: 6.9080879323699202E-3",1730 nM
same,potency estimated from few doses,"[5]; compound concentrations: 100 nM and 1000 nM (sheet 'Samples'), CATDS: 6.9765900844718596E-3",1660 nM
same,potency estimated from few doses,[2]; CATDS: 8.1769993071202692E-3,946 nM
same,potency estimated from few doses,[3]; CATDS: 1.0262385049400099E-2,523 nM
same,potency estimated from few doses,"[9]; compound concentrations: 100 nM and 1000 nM (sheet 'Samples'), CATDS: 9.1477666322176705E-3",691 nM
Cc1ccc(Nc2ccnc(Nc3ccc4c(c3)CS(=O)(=O)C4)n2)cc1O.Cl [GW579362A],potency estimated from few doses,[10]; CATDS: 4.2472769063291602E-2,502 nM
same,potency estimated from few doses,[11]; CATDS: 2.9087751414108801E-2,1350 nM
CN(c1ccc(NC(=O)N2CCN(CCCN3CCOCC3)CC2)cc1)c1ccnc(Nc2ccc(CS(C)(=O)=O)cc2)n1.Cl [GW830899A],potency estimated from few doses,[10]; CATDS: 3.7668858732559402E-2,430 nM
same,potency estimated from few doses,"[8]; compound concentrations: 100 nM and 1000 nM (sheet 'Samples'), CATDS: 1.7872150639672801E-2",2150 nM
same,potency estimated from few doses,[11]; CATDS: 2.6373806441713499E-2,807 nM
Cn1ncc2c(N)ncnc21 [SKF-18267],potency estimated from few doses,[12],2010 nM
same,potency estimated from few doses,[10]; CATDS: 7.0756718203265796E-3,441 nM
same,potency estimated from few doses,[13],1030 nM
same,potency estimated from few doses,"[8]; compound concentrations: 100 nM and 1000 nM (sheet 'Samples'), CATDS: 3.5324220214717501E-3",1890 nM
same,potency estimated from few doses,"[5]; compound concentrations: 100 nM and 1000 nM (sheet 'Samples'), CATDS: 4.7916385769682596E-3",887 nM
same,potency estimated from few doses,[1]; CATDS: 4.2148373609633104E-3,1180 nM
same,potency estimated from few doses,[2]; CATDS: 4.74692919335207E-3,905 nM
same,potency estimated from few doses,[3]; CATDS: 7.0897882723323898E-3,440 nM
same,potency estimated from few doses,"[4]; compound concentrations: 100 nM and 1000 nM (sheet 'Samples'), CATDS: 3.5689080514204499E-3",1830 nM
same,potency estimated from few doses,[14]; CATDS: 4.4454363185357799E-3,1040 nM
same,potency estimated from few doses,[11]; CATDS: 4.58474987436945E-3,974 nM
same,potency estimated from few doses,"[7]; compound concentrations: 100 nM and 1000 nM (sheet 'Samples'), CATDS: 9.2588510560485896E-3",294 nM
same,potency estimated from few doses,[15],1800 nM
same,potency estimated from few doses,"[9]; compound concentrations: 100 nM and 1000 nM (sheet 'Samples'), CATDS: 7.3887725324269602E-3",412 nM
same,potency estimated from few doses,[16],1500 nM
same,potency estimated from few doses,"[17]; compound concentrations: 100 nM and 1000 nM (sheet 'Samples'), CATDS: 4.9523162341794302E-3",830 nM
Cc1cccc(Nc2nc(N[C@H]3CCCC[C@H]3N)ncc2C(N)=O)c1.Cl [GSK986310C],EC50,[18]; [20],135 nM
same,Kd,[18]; [20],65.9 nM
COc1cccc2c(-c3ccncc3)c(-c3ccc(F)cc3)nn12 [GW468513X],potency estimated from few doses,[14]; CATDS: 3.7828559303077401E-2,1640 nM
Fc1ccc(-c2c(-c3ccncc3)[nH]c3cccnc23)cc1 [RO1153853-000],potency estimated from few doses,[14]; CATDS: 6.1294477906433602E-2,838 nM
CNC(=O)c1ccccc1Nc1nc(Nc2ccc(N3CCOCC3)cc2)ncc1Cl.Cl [GSK1576028A],potency estimated from few doses,[8]; [21],580 nM
same,potency estimated from few doses,[4]; [21],1020 nM
NCCNS(=O)(=O)c1ccc(-c2ccnc3[nH]ccc23)cc1 [GSK977617A],potency estimated from few doses,[7]; [21],1440 nM
O=C1NC(=O)C(N2CCc3ccccc32)=C1c1ccccc1Cl [SB-373598],potency estimated from few doses,[5]; [21],615 nM
same,potency estimated from few doses,[7]; [21],1850 nM
same,potency estimated from few doses,[9]; [21],923 nM
CN1C[C@@H]2Cn3c(c(C4=C(c5cn(C)c6ccccc56)C(=O)NC4=O)c4ccccc43)C[C@H]2C1.Cl [RO0320234-001],potency estimated from few doses,[5]; [21],1960 nM
same,potency estimated from few doses,[17]; [21],1350 nM
CCn1c(-c2nonc2N)nc2c(C#CC(C)(C)O)nc(OCCN)cc21.CCn1c(-c2nonc2N)nc2c(C#CC(C)(C)O)nc(OCCN)cc21.Cl.Cl [GSK902056A],EC50,[18]; [22],5300 nM
same,Kd,[18]; [22],4860 nM
same,EC50,[19]; [23],10.2 nM
same,Kd,[19]; [23],10.2 nM
Cl.NCc1ccc(-c2nc(-c3ccc(Cl)c(O)c3)c(-c3ccncc3)[nH]2)cc1 [SB-476429-A],EC50,[19]; [24],38.4 nM
same,Kd,[19]; [24],38.4 nM
